High-throughput results: PubChem BioAssay, The Scripps Research Institute Molecular Screening Center
Sampled rows, rich in hits. Any-hit rate of the full collection: about 1.8%.
LYPLA1 counter = LYPLA1 inhibitors, primary screen, counter-screen for PME1 inhibitor project, biochemical, fluorescence polarization, FP-Rh probe ABPP; Acyl-protein thioesterase 1 (Homo sapiens), O75608; inhibition, % at 5.9 µM; hit rate 0.16% among 320,000; recombinant LYPLA1;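 active = inhibition above the mean of all tested compounds plus 3 SD, set per campaign, cut at about 14% in these data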;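 also: inhibitors block serine hydrolase probe labeling of LYPLA1 so polarization falls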
Target sequence (O75608 whole entry, looked up): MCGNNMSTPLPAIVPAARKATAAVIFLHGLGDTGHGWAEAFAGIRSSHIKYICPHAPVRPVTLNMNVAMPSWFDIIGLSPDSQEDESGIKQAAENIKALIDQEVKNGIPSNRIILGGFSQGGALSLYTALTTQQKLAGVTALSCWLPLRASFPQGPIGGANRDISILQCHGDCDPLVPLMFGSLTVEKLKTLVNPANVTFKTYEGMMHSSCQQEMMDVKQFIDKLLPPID
PP1 inh = PP1-alpha phosphatase inhibitors, primary screen, counter-screen for PP5 inhibitor project, biochemical, fluorescence, OMFP substrate, single point; inhibition, % at 6.7 µM; Serine/threonine-protein phosphatase PP1-alpha catalytic subunit (Homo sapiens), P62136; AID 2235, 2010; hit rate 0.9% among 320,000; purified PP1alpha;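 active = inhibition above the mean inhibition of all tested compounds plus 3 SD, computed separately for each screening campaign, cut at about 15% in these data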
LYPLA2 inh = LYPLA2 inhibitors, primary screen, counter-screen for PME1 inhibitor project, biochemical, fluorescence polarization, FP-Rh probe ABPP; hit rate 0.38% among 320,000; recombinant LYPLA2; Acyl-protein thioesterase 2 (Homo sapiens), O95372; AID 2177, 2009; inhibition, % at 5.9 µM;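 active = inhibition above the screen-wide mean plus 3 SD, limit set per campaign, cut at about 26% in these data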
Target sequence (O95372 whole entry, looked up): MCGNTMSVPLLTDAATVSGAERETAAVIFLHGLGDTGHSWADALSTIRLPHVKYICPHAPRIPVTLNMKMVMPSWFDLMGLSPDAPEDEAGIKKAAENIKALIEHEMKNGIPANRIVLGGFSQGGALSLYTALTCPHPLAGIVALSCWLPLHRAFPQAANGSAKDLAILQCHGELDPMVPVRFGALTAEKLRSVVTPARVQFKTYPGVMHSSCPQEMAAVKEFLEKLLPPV
PME-1 primary = PME-1 inhibitors via competitive probe labeling, primary screen, biochemical, fluorescence polarization, FP-Rh probe, HTS. Protein phosphatase methylesterase 1 (Homo sapiens), Q9Y570. recombinant PME-1. inhibition, % at 5.9 µM. hit rate 0.53% among 320,000. AID 2130, 2009;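 active = inhibition above the campaign mean of all compounds plus 3 SD, cut at about 26% in these data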;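 also: competitive labeling of PME-1 active site by serine hydrolase directed probe; inhibitors block probe labeling so polarization falls and inhibition rises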
Fam108B inh = mouse Fam108B serine hydrolase inhibitors, primary screen, counter-screen for RBBP9 inhibitor project, biochemical, fluorescence polarization; recombinant Fam108B, FP-Rh probe fluorescence polarization; inhibition, % at 9.51 µM; hit rate 0.33% among 300,000;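 active = inhibition above the screen mean inhibition plus 3 SD, computed separately per campaign, cut at about 18% in these data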;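 also: inhibitors lower polarization as less probe binds the enzyme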
PP5 primary = PP5 phosphatase inhibitors, primary screen, biochemical, fluorescence. AID 1987, 2009. inhibition, % at 6.7 µM. purified PP5c, OMFP substrate fluorescence. Serine/threonine-protein phosphatase 5 (Homo sapiens), P53041. hit rate 0.18% among 320,000;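 active = inhibition above the campaign's mean inhibition across all tested compounds plus 3 SD, cut at about 9.5% in these data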
Fam108b inh conf = mouse Fam108b serine hydrolase inhibitors, confirmation, counter-screen for RBBP9 inhibitor project, biochemical, fluorescence polarization, triplicate. inhibition, % at 9.51 µM. shares compounds with Fam108B inh. hit rate 44% among 930. AID 1978, 2009. recombinant Fam108b, FP-Rh probe fluorescence polarization;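 active = inhibition above a limit from the primary screen, the mean over all compounds plus 3 SD, cut at about 19% in these data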;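 also: inhibitors free the probe so polarization falls as inhibition rises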
Fam108b inh = inhibition of mouse Fam108b by HTS hits, late-stage follow-up, biochemical, gel-based ABPP, soluble recombinant form. AID 588649, 2011. shares compounds with Fam108B inh. inhibition, % at 20 µM. hit rate 44% among 260. fluorophosphonate probe; in the data active = inhibition above about 40%
Hits are given with their value.

COc1cccc(Nc2nc(N)c([N+](=O)[O-])c(N3CCOCC3)n2)c1 was read as LYPLA1 counter inactive, PP1 inh inactive, LYPLA2 inh inactive, PME-1 primary inactive, Fam108B inh inactive and PP5 primary inactive.
`COc1ccc(NC(=O)CCCc2ccccc2)cc1OC` gave LYPLA1 counter inactive, PP1 inh inactive, LYPLA2 inh inactive, PME-1 primary inactive, Fam108B inh inactive and PP5 primary inactive.
`O=C(Nc1ccc2c(c1)OCO2)c1ccc2c(c1)S(=O)(=O)c1ccccc1C2=O` gave LYPLA1 counter inactive, PP1 inh inactive, LYPLA2 inh inactive, PME-1 primary inactive, Fam108B inh inactive and PP5 primary inactive.
Cc1occc1C(=O)NNC(=O)c1ccccc1[N+](=O)[O-] was read as LYPLA1 counter inactive, PP1 inh inactive, LYPLA2 inh inactive, PME-1 primary inactive, Fam108B inh inactive and PP5 primary inactive.
Screening O=C(Nc1cc(S(=O)(=O)N2CCOCC2)ccc1N1CCCC1)c1cnccn1 returned LYPLA1 counter inactive, PP1 inh inactive, LYPLA2 inh inactive, PME-1 primary inactive, Fam108B inh 18, PP5 primary inactive and Fam108b inh conf 23.
For Cc1ccc(NC(=O)CN2C(=O)CSc3ccc(S(=O)(=O)N4CCCCC4)cc32)cc1 the results were LYPLA1 counter inactive, PP1 inh inactive, LYPLA2 inh inactive, PME-1 primary inactive, Fam108B inh inactive and PP5 primary inactive.
Screening COc1ccc(-c2c(C)c3ccc(O)cc3oc2=O)cc1 returned LYPLA1 counter inactive, PP1 inh inactive, LYPLA2 inh inactive, PME-1 primary inactive, Fam108B inh inactive and PP5 primary inactive.
For COC(=O)C1CCN(C(=O)C2CCC(=O)N(CCc3cccc(F)c3)C2)CC1 (stereo unspecified) the results were LYPLA1 counter inactive, PP1 inh inactive, LYPLA2 inh inactive, PME-1 primary inactive, Fam108B inh inactive and PP5 primary inactive.
Cc1ccc(C2C3=C(CC(C)(C)CC3=O)N=C3c4ccccc4C(=O)C32)cc1 (stereo unspecified) was read as LYPLA1 counter inactive, PP1 inh inactive, LYPLA2 inh inactive, PME-1 primary inactive, Fam108B inh 23, PP5 primary inactive and Fam108b inh conf inactive.
CCCCN1CC[C@H]2C=CC[C@@H](C(=O)Nc3nccs3)[C@H]2C1=O was read as LYPLA1 counter inactive, PP1 inh inactive, LYPLA2 inh inactive, PME-1 primary inactive, Fam108B inh inactive and PP5 primary inactive.
For Cc1cccc(NC(=S)N/N=C/c2c[nH]c3ccccc23)c1 the results were LYPLA1 counter inactive, PP1 inh inactive, LYPLA2 inh inactive, PME-1 primary 39, Fam108B inh 22, PP5 primary inactive and Fam108b inh conf inactive.
Screening O=C(CSc1ccc(-c2ccco2)nn1)NCc1ccccc1Cl returned LYPLA1 counter inactive, PP1 inh inactive, LYPLA2 inh inactive, PME-1 primary inactive, Fam108B inh 22, PP5 primary inactive and Fam108b inh conf inactive.
Screening COc1ccc(Cl)cc1Nc1nc(-c2sc(NC(=O)c3ccco3)nc2C)cs1 returned LYPLA1 counter inactive, PP1 inh inactive, LYPLA2 inh inactive, PME-1 primary inactive, Fam108B inh 19, PP5 primary inactive and Fam108b inh conf inactive.
For O=C/C=C/c1c(-c2ccccc2)cc2oc3ccccc3cc1-2 the results were LYPLA1 counter inactive, PP1 inh inactive, LYPLA2 inh inactive, PME-1 primary inactive, Fam108B inh 27, PP5 primary inactive and Fam108b inh conf inactive.
O=C(NCCCN1CCN(c2cccc(Cl)c2)CC1)c1ccc(N2CCCC2=O)cc1 was read as LYPLA1 counter inactive, PP1 inh inactive, LYPLA2 inh inactive, PME-1 primary inactive, Fam108B inh inactive and PP5 primary inactive.
`O=C(Nc1ccccc1)Nc1ccccc1Br` gave LYPLA1 counter inactive, PP1 inh inactive, LYPLA2 inh inactive, PME-1 primary inactive, Fam108B inh inactive and PP5 primary inactive.
Cc1ccccc1C(=O)OCC(=O)N(C)c1c(N)n(Cc2ccccc2)c(=O)[nH]c1=O was read as LYPLA1 counter inactive, PP1 inh inactive, LYPLA2 inh inactive, PME-1 primary inactive, Fam108B inh inactive and PP5 primary inactive.
`O=C(O)c1ccc(-n2cccc2/C=C2/NC(=O)N(c3ccccc3)C2=O)cc1` gave LYPLA1 counter inactive, PP1 inh inactive, LYPLA2 inh inactive, PME-1 primary inactive, Fam108B inh 20, PP5 primary inactive and Fam108b inh conf inactive.
Screening COc1ccc(C2C3=C(CC(C)(C)CC3=O)Nc3c2c(=O)[nH]c(=O)n3Cc2ccccc2)cc1 (stereo unspecified) returned LYPLA1 counter inactive, PP1 inh inactive, LYPLA2 inh inactive, PME-1 primary inactive, Fam108B inh 21, PP5 primary inactive and Fam108b inh conf 22.
For COc1ccc(Nc2nc(N)c(C(=O)c3ccc(F)cc3)s2)cc1 the results were LYPLA1 counter inactive, PP1 inh inactive, LYPLA2 inh inactive, PME-1 primary inactive, Fam108B inh 50, PP5 primary inactive and Fam108b inh conf inactive.
`Cc1ccccc1Nc1cc2ccccc2c(=O)[nH]1` gave LYPLA1 counter inactive, PP1 inh inactive, LYPLA2 inh inactive, PME-1 primary inactive, Fam108B inh 21, PP5 primary inactive and Fam108b inh conf 19.
`O=C(N/N=C/c1c[nH]c2ccccc12)c1ccccc1` gave LYPLA1 counter inactive, PP1 inh inactive, LYPLA2 inh inactive, PME-1 primary inactive, Fam108B inh inactive and PP5 primary inactive.
`Nc1c(S(=O)(=O)c2cccc(Cl)c2)c2nc3ccccc3nc2n1N=Cc1ccc(O)c(O)c1` gave Fam108b inh 80.
For COc1ccc(N2CCN(C(=O)Cn3cnc4c3c(=O)n(C)c(=O)n4C)CC2)cc1 the results were LYPLA1 counter inactive, PP1 inh inactive, LYPLA2 inh inactive, PME-1 primary inactive, Fam108B inh inactive and PP5 primary inactive.
For O=C1c2cccc3c([N+](=O)[O-])ccc(c23)C(=O)N1c1ccccn1 the results were LYPLA1 counter inactive, PP1 inh inactive, LYPLA2 inh inactive, PME-1 primary inactive, Fam108B inh inactive and PP5 primary inactive.
